Here are results for 86 compounds from PubChem BioAssay AID720711 (National Center for Advancing Translational Sciences (NCATS), 2013).

Among all 360,000 compounds or so, about 290 (0.081%) were called active. The call rests on the fitted dose curve; in most records, active means well fitted activation curve with a large enough effect; inconclusive means small, poorly fitted or top-dose-only effect; inactive means no such curve, though single readings can be large or run the other way. The list comes from a sample in which actives are over-represented; it also holds similar structures and randomly drawn compounds. Where a call stands in place of a potency, no number is given.
Potency means the concentration at half of the fitted maximal effect.

Sequence of Rap guanine nucleotide exchange factor 4 (Homo sapiens) (Q8WZA2 whole entry, looked up): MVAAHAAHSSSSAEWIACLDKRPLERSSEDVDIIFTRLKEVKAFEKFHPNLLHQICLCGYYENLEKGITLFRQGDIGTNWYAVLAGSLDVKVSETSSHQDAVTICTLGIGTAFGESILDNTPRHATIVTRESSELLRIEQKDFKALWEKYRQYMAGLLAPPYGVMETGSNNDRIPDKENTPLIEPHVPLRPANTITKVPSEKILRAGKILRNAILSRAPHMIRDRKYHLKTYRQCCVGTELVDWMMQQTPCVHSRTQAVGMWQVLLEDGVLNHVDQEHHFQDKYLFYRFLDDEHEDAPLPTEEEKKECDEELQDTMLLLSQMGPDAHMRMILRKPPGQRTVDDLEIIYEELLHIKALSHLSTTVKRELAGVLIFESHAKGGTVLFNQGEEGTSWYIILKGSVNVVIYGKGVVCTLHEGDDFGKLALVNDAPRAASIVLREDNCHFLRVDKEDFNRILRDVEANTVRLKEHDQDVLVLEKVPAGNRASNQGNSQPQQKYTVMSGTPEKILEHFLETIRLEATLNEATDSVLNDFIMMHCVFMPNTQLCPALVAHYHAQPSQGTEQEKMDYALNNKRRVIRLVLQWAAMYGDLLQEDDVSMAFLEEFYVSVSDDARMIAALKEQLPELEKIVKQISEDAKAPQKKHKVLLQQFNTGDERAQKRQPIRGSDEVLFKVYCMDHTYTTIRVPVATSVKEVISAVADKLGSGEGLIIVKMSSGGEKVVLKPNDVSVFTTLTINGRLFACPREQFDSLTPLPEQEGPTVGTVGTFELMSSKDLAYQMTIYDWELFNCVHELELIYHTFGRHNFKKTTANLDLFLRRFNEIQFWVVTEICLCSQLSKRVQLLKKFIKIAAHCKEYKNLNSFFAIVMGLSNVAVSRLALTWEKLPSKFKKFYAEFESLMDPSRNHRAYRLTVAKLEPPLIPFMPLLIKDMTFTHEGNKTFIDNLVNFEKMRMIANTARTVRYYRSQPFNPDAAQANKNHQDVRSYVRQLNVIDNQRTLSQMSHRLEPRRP

This assay addresses Rap guanine nucleotide exchange factor 4 (Homo sapiens) (UniProt Q8WZA2). Description: qHTS for Agonist of cAMP-regulated guanine nucleotide exchange factor 4 (EPAC2): primary screen. Further: nearly all actives have a fitted effect of over 50% in size. The following applies: biochemical qHTS; Potency: EPAC2 activation; series mostly up to 154 µM. Summed up: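 Setup: EPAC2 100 nM, labeled Rap1B complex 250 nM, free GDP 50 uM. Compound titrations pinned in, brief spin, 5 min room temperature incubation. Kinetic fluorescence read over 30 min, normalized to 6.5 mM cAMP.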
As for `CCOC(=O)[C@]12CCCC=C1N(CCC1=CCCCC1)C(=O)[C@H](CC(=O)N1CCCCC1)C2`, the Potency result was “inactive”. Turning to `CCc1nc2sc3c(Cl)ncnc3c2c2c1CCCC2`, the Potency result is “inactive”. Regarding `Nc1nnc(SCCN2C(=O)c3ccccc3S2(=O)=O)s1`, the Potency result was “inactive”. `CCN(CC)CCn1c(N)c(S(=O)(=O)c2ccccc2)c2nc3ccccc3nc21`: the Potency entry is “inactive”.

Take `COc1ccc(/C=C(\C#N)C(=O)ONC2=NCCCCC2)cc1`: the Potency result is “inactive”.

On to `COc1ccc(NC(=O)CN(C)S(=O)(=O)c2ccccc2)cc1OC`, for which the Potency result was “inactive”.

With `CCOC(=O)c1c(NC(=S)Nc2ccccc2)sc2c1CCN(C)C2`, the Potency entry is “inactive”. Consider `COc1ccc(CNC(=O)C[C@H]2C[C@H](C(=O)N3CCOCC3)[C@@]3(CCC4CCCC4)c4[nH]c5ccc(Cl)cc5c4CCN3C2=O)cc1OC`, for which the Potency result was “inactive”. In the case of `O=C(NC1(C(F)(F)F)N=C2SCCN2C1=O)c1ccco1` (stereo unspecified), the Potency result was “inactive”. The value for `Cc1occc1-c1nnc(SCC(=O)NC2(C#N)CCCC2)n1C` was “inactive”; that for `O=C(CCc1ccccc1)Nc1ccnn1C1CCN(Cc2ccc(OCCO)cc2)CC1` was “inactive”; that for `CCn1cc(NC(=O)Nc2ccc(OC)c(OC)c2)c(C(N)=O)n1` was “inactive”. For the compound `COc1cccc(NC(=O)CSc2nnc(Cc3ccc(OC)c(OC)c3)o2)c1`, the Potency entry was “inactive”. The same measure for `Cc1nnc(N(Cc2ccco2)C(=O)c2ccno2)s1`: “inactive”; for `O=C(c1ccccc1)C(Cn1cncn1)C(Sc1ccccc1)c1ccccc1` (stereo unspecified): “inactive”. `CCOC(=O)c1ccccc1NC(=O)c1c(N)n(C)c(=O)[nH]c1=O`: the Potency entry was “inactive”. The same measure for `Cc1sc2ncn(CC(=O)NCCN(C)C)c(=O)c2c1S(=O)(=O)N1CCC(C)CC1`: “inactive”; for `Cc1ccc(N=Cc2c(O)n(-c3nccs3)c(=O)c3ccccc23)c(C)c1`: 70.8 µM (active). Regarding `O=C(Nc1ccccc1)Oc1cccc2cccnc12`, the Potency entry was “inactive”. For `CC1CCC(CN2CCN=C2N(C)C)CC1` (stereo unspecified), the Potency result is “inactive”.

As for `CCN(CC)c1ccc2oc(=O)c(C)nc2c1`, the Potency is 100 µM (active). Consider `Cc1nc2ccc(S(=O)(=O)N(C)CC(=O)NC(C)c3ccccc3)cc2s1` (stereo unspecified), for which the Potency result is “inactive”.

As for `Cn1c(=O)[nH]c(=O)c2c1[nH]c(=S)n2Cc1ccccc1`, the Potency entry is “inactive”. `NC1=NOC(=O)C1C1CCCCC1` (stereo unspecified): the Potency entry is “inactive”. As for `NC(=O)C1CCN(C(=O)c2ccc3c(=O)n(Cc4cccc(Br)c4)c(=S)[nH]c3c2)CC1`, the Potency entry is “inactive”. With `NC(=O)c1ccccc1N=Cc1ccc2ccccc2c1`, the Potency entry is “inactive”. `Cc1ccc(NC(=S)N2CCCC(c3ccccc3)=N2)cc1`: the Potency result is “inactive”.

For `COCCNC(=O)C1C(=O)Nc2ccccc2C(=O)N1c1ccc2c(c1)OCCO2` (stereo unspecified), the Potency result was “inactive”. `Cc1nc(N)sc1-c1ccccc1`: the Potency entry is “inactive”. For `Cc1ccccc1C#CC1=CC(=O)CC(C)(C)C1`, the Potency entry was “inactive”. In the case of `CCc1nn(CCCC(=O)NCc2ccc(C)cc2)c(=O)c2cc3occc3n12`, the Potency result is “inactive”. The value for `Cc1ccc(S(=O)(=O)N2CCC(C(=O)N[C@@H](C)C(=O)NCCc3ccccc3)CC2)cc1` was “inactive”.

Consider `COc1ccc(S(=O)(=O)NCC(c2ccco2)N2CCOCC2)cc1` (stereo unspecified), for which the Potency entry was “inactive”.

Turning to `Cc1sc2ncn(CC(=O)NCCCC(=O)N3CCN(c4ccccc4F)CC3)c(=O)c2c1C`, the Potency entry is “inactive”. As to `CCN=C1S/C(=C\c2cc(Br)ccc2OCC(=O)OCC)C(=O)N1CC`, the Potency entry was “inactive”.

Turning to `Cc1cc(OCC(=O)N(C)c2c(N)n(Cc3ccccc3)c(=O)[nH]c2=O)c(C(C)C)cc1Cl`, the Potency result is “inactive”. Take `C=CCN1CN(S(=O)(=O)c2ccc(OC)cc2)c2nc3ccccc3nc21`: the Potency entry was “inactive”. The value for `Cc1ccc(CSc2nsc(C)c2C#N)cc1` was “inactive”; that for `CCOC(=O)/C(C#N)=C\c1c(C)cc(C)c(COC(C)=O)c1C` was “inactive”; that for `CCCCc1nc2cc(C(=O)N3CCCCC3CCO)ccc2o1` (stereo unspecified) was “inactive”. Regarding `NC(=O)COc1ccc(NC(=O)c2ccccc2-c2ccccc2)cc1`, the Potency result was “inactive”. For the compound `CC(C)(C)NC(=O)Cn1c(SCC(=O)Nc2nccs2)nc2ccccc21`, the Potency entry is “inactive”. The same measure for `COc1ccc(CNC(=O)c2ccc(-c3cccnc3)c3ccoc23)cc1OC`: “inactive”. In the case of `NC(=O)COC(=O)c1sc2cc(F)ccc2c1Cl`, the Potency entry was “inactive”. In the case of `O=C(NCCCN1CCCCC1)C1CCCN(c2ncnc3c2nc2n3CCCCC2)C1` (stereo unspecified), the Potency result was “inactive”. The same measure for `CCOC(=O)/C(C#N)=C/c1ccc(N2CCN(Cc3ccccc3)CC2)cc1`: 89.1 µM (active); for `CN(C)NC(=O)c1csnc1-c1c(Cl)cccc1Cl`: “inactive”; for `CC1(C)CN(CCc2ccccc2)C(=O)[C@H]1CC(=O)Nc1ccc(Br)cc1`: “inactive”.

As to `Nc1nnc(SCC(=O)OCc2ccc(Cl)c(Cl)c2)s1`, the Potency result is “inactive”.

With `C[n+]1ccc(/C=C/c2c[nH]c3ccccc23)cc1`, the Potency is 100 µM (active).

For the compound `COC(=O)[C@@]12C[C@@H](CC(=O)NCCCCc3ccccc3)C(=O)N(Cc3ccccc3)C1=CCC(C)(C)C2`, the Potency entry is “inactive”. On to `CCCn1c(C)cc(/C=C(\C#N)C(=O)OCC(=O)N(C)c2c(N)n(Cc3ccccc3)c(=O)[nH]c2=O)c1C`, for which the Potency entry was “inactive”. As for `O=C(O)CCCn1c(=O)c2cccn2c2ccc(F)cc21`, the Potency entry was “inactive”. Regarding `CCCCN1C(=O)C(CC(=O)NC(c2ccccc2)c2ccccc2)CC(C(=O)N2CCOCC2)=C1C` (stereo unspecified), the Potency entry is “inactive”. On to `COCc1cc(C)nc2sc(C(=O)NC3CCCCC3)c(N)c12`, for which the Potency entry was “inactive”.

For `CCc1ccccc1N(CC(=O)NCC1CCCO1)C(=O)CCC(=O)Nc1nccs1` (stereo unspecified), the Potency result is “inactive”. With `CC1=C/C(=N\OS(=O)(=O)c2ccccc2)C=CC1=O`, the Potency result is “inactive”. As for `CCOC(=O)NC(C(F)(F)F)(C(F)(F)F)P(=O)(c1ccccc1)c1ccccc1`, the Potency entry is “inactive”. The same measure for `CCc1cc2c(=O)c(-c3ccon3)c(N)oc2cc1OC`: “inactive”; for `O=C(COC(=O)c1c(Cl)cccc1Cl)Nc1cccc(S(=O)(=O)NC2=NCCCCC2)c1`: “inactive”; for `COc1ccc(-c2[nH][nH]c(=O)c2NC(=O)c2ccc([N+](=O)[O-])cc2)cc1`: “inactive”.

On to `O=C(CCCl)Nc1ccc(S(=O)(=O)NCc2ccco2)cc1`, for which the Potency result was “inactive”. The value for `Cc1nn(C(C)C(=O)NCCC2=CCCCC2)c(=O)c2nn(-c3ccccc3)c(C)c12` (stereo unspecified) was “inactive”; that for `CCCCN(C1CCS(=O)(=O)C1)S(=O)(=O)c1ccc(C(C)C)cc1` (stereo unspecified) was “inactive”. In the case of `CC1CCN(c2ccc3c(c2)S(=O)(=O)c2cc(C(=O)O)ccc2C3=O)CC1`, the Potency entry was “inactive”.

Regarding `Cc1ccc2c(CC(=O)NCc3cccs3)coc2c1`, the Potency entry was “inactive”. As for `CCN(Cc1ccccc1)S(=O)(=O)c1cc(C(=O)O)ccc1OC`, the Potency entry is “inactive”. The same measure for `O=C1[C@H]2[C@@H](c3ccc(C(F)(F)F)cc3)N[C@]3(CCCN(Cc4ccc(Cl)cc4)C3=O)[C@H]2C(=O)N1Cc1ccccc1`: “inactive”; for `COCc1cc(C(C)=O)ccc1OC`: “inactive”; for `Cc1cccc(-c2c(NC(=O)c3ccco3)oc3ccc(Cl)cc3c2=O)c1`: “inactive”.

Regarding `COc1ccc(C(=O)Nc2nc(-c3ccc(OC)cc3)c(-c3ccc([N+](=O)[O-])cc3)s2)cc1`, the Potency is 112 µM (active). With `CSCCC(NC(N)=O)C(=O)N(C)CC(=O)Nc1ccc(C)cc1` (stereo unspecified), the Potency result was “inactive”. The value for `CN1C(CC(=O)Nc2ccc(Br)cc2)c2ccccc2CC1(C)C` (stereo unspecified) was “inactive”; that for `CC(=O)NC12CC3CC(C1)CC(C(=O)N1CCN(S(=O)(=O)c4cccs4)CC1)(C3)C2` was “inactive”. For the compound `CCN(CC(=O)Nc1cccc(S(N)(=O)=O)c1)Cc1nc2ccccc2c(=O)[nH]1`, the Potency result is “inactive”. With `COC(=O)Cc1csc(/N=C/c2c(O)n(-c3cccc(C(F)(F)F)c3)c(=O)c3ccccc23)n1`, the Potency entry was “inactive”. `CSc1nnnn1-c1c(C)cc(C)cc1C`: the Potency entry is “inactive”. The same measure for `O=C(COc1ccc(S(=O)(=O)N2CCOCC2)cc1Cl)N1CCOCC1`: “inactive”; for `C=CCn1c(N)c(S(=O)(=O)c2cccs2)c2nc3ccccc3nc21`: 10 µM (active).

For `COc1ccccc1CCNC(=O)c1c(C)nn(CC(C)C)c1Cl`, the Potency entry was “inactive”.

Consider `O=C(CSc1ccc(-c2cccs2)nn1)Nc1ccccc1F`, for which the Potency result was “inactive”. In the case of `Cc1cccc(C2c3[nH]c4ccccc4c3CCN2C(=O)c2cc(-c3cccn3C)n[nH]2)n1` (stereo unspecified), the Potency entry was “inactive”.

With `CC(C(=O)NC1CCCC1)N(c1ccc(Oc2ccccc2)cc1)S(C)(=O)=O` (stereo unspecified), the Potency entry is “inactive”. For the compound `CCOc1cccc(C(=O)Nc2cnn(Cc3ccccc3)c2)c1`, the Potency result was “inactive”. Regarding `O=C1CCc2cc(S(=O)(=O)N3CCC(C(=O)NCc4ccccc4Cl)CC3)ccc2N1`, the Potency result is “inactive”. In the case of `CSCc1cc(N(C)C)nc(SCc2ccc(Cl)cc2Cl)n1`, the Potency entry was “inactive”.
